Measured values published in PubChem BioAssay AID434931 (National Center for Advancing Translational Sciences (NCATS), 2010).
Where “and” joins values, the source holds several entries; their conditions need not be identical. Identical values can stand only once. Inconclusive results are not listed. Unmarked numbers belong to inactive results. Calls of active or inactive are those of the source. The call rests on the fitted dose curve; in most records, active means well fitted inhibition curve with a large enough effect; inconclusive means small, poorly fitted or top-dose-only effect, or another doubt; inactive means no such curve, though single readings can be large or run the other way.

Biological target: Neuropeptide S receptor (Homo sapiens) (UniProt Q6W5P4)
Sequence (Q6W5P4 whole entry, looked up): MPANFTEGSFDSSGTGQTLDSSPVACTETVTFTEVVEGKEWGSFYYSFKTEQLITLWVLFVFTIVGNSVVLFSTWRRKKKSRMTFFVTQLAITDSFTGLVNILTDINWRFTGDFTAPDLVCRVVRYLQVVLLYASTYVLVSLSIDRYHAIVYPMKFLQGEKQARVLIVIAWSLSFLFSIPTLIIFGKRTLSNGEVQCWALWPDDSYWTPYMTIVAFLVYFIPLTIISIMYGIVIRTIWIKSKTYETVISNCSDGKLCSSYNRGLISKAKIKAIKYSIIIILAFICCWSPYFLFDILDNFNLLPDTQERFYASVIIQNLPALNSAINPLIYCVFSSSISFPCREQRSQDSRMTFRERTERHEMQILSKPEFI
Test: Confirmation Concentration-Response Assay for Antagonists of the Neuropeptide S Receptor: Robust Characterization of Calcium Signal Transduction
Conditions: CHO-NPSR cells, NPS-induced calcium fluorescence (FDSS); series mostly up to 31.6 µM; activity, negative = inhibition: at the top concentration
Description: NIH Chemical Genomics Center [NCGC] NIH Molecular Libraries Probe Production centers Network [MLPCN] MLPCN Grant: X01-DA026210-01 Assay Submitter (PI): Heilig, Markus Alexander NCGC Assay Overview: Neuropeptide S receptor (NPSR), previously known as GPR154, is a recently de-orphanized G protein coupled receptor. Its endogenous ligand is the 20 amino acids peptide Neuropeptide S (NPS). […] NPS and its receptor are found in various tissues. Specifically they are highly expressed in brain areas that have been implicated in modulation of arousal, stress and anxiety. Central administration of NPS in mice produces an unusual profile of activity by inducing wakefulness and arousal, while at the same time suppressing anxiety. Therefore, NPSR may represent a novel drug target for the treatment of sleep and anxiety disorders. To identify NPSR antagonists, we developed a cell-based assay with transfected NPS receptor. NPS can stimulate the production of cAMP as well as release intracellular calcium in Chinese hamster ovary cells stably expressing NPS receptor. This change in intracellular calcium can be detected using a calcium indicator dye on a calcium imaging plate reader system (FDSS). This particular assay uses a high density of sampling across concentration-response space to establish more confidence estimates of potency.
NCGC Assay Protocol Summary: A Chinese hamster ovary (CHO) cell line stably expressing the NPS receptor (CHO-NPSR) was obtained from Dr. Heilig lab at NIAAA and maintained in F-12 Kaighn's media (Invitrogen, Carlsbad, CA, 21127) supplemented with 10 % FBS, 100 units/ml penicillin, 100 ug/ml streptomycin and 250 ug/ml geneticin at 37C, 5% CO2 in a humidified atmosphere. Before the assay, aliquots of cells were frozen and stored at -135C. The assay was performed on a FDSS-7000 kinetic plate reader in 1536-well format. For both agonist (1-220s) and antagonist (221-400s) phases, the maximums of kinetic fluorescence responses were converted separately into text files using the instrument's software data export utility. Data for agonist response were normalized to the controls for basal activity (DMSO only) and 100% activation (NPS). […] AC50 values were determined from concentration-response data modeled with the standard Hill equation. NPS 1536-well FDSS assay protocol: (1) Frozen CHO-NPSR cells were thaw, washed once with fresh media and resuspended in F-12 Kaighn's media supplemented with 10 % FBS, 100 units/ml penicillin and 100 ug/ml streptomycin. Cells were plated at 3 ul/well (1200 cells) to black, clear-bottom, tissue-culture treated 1536-well plates, and then cultured at 37C, 5 % CO2 for 16 to 30 hours. (2) Add 3 ul of calcium dye (from High Performance PBX Calcium Assay Kit, BD Biosciences). The calcium dye was prepared according to the manufactory's instruction. (3) Incubation at 37C, 5 % CO2 for 60 to 120 min. (4) Load plates to FDSS-7000. The following steps were performed on FDSS-7000. (5) Record fluorescent background (Ex 480 nm, Em 520-560 nm) for 10 s. (6) Add 23 nl/well of compound in DMSO solution. The final titration for each compound was between 0.6 nM and 46 uM. Record agonist response for 210 s. (7) Add 2 ul of stimulation reagent (1X HBSS buffer, 0.1% BSA, 60 nM NPS). Record antagonist response for 140 s. Keywords: MLSMR, MLPCN, NIH Roadmap, qHTS, NCGC, NPS, Neuropeptide S Antagonists

| Structure (SMILES) | Potency | activity, negative = inhibition [%] |
| --- | --- | --- |
| COc1cccc(C2c3c(ncn(-c4ccccc4C(C)(C)C)c3=N)Oc3ccc4ccccc4c32)c1 (stereo not given) | 1.74 µM (active) | – |
| O=C(Nc1ncnc2c1C(c1ccccc1)c1c(ccc3ccccc13)O2)c1ccccc1 (stereo not given) | 4.92 µM (active) | – |
| CCOc1ccc(C2c3c(ncn(-c4ccccc4)c3=N)Oc3ccc4ccccc4c32)cc1OCC (stereo not given) | 2.46 µM (active) | – |
| COc1ccc(C2c3c(ncn(Cc4ccccc4)c3=N)Oc3ccc4ccccc4c32)cc1OC (stereo not given) | 0.619 µM (active) | – |
| COc1cccc(C2c3c(ncn(-c4cccnc4)c3=N)Oc3ccc4ccccc4c32)c1 (stereo not given) | 1.74 µM (active) | – |
| COc1ccccc1C1c2c(ncn(-c3ccccc3)c2=N)Oc2ccc3ccccc3c21 (stereo not given) | 4.92 µM (active) | – |
| COc1cccc(C2c3c(ncn(-c4ccc(Br)cc4)c3=N)Oc3ccc4ccccc4c32)c1 (stereo not given) | 3.1 µM (active) | – |
| N=c1c2c(ccn1-c1ccccc1)Oc1ccc3ccccc3c1C2c1ccccc1 (stereo not given) | 0.22 µM (active) | – |
| COc1cccc(C2C(C#N)=C(NC(=O)CCc3ccccc3)Oc3ccc4ccccc4c32)c1 (stereo not given) | – | 39.1 |
| COc1cccc(C2c3c(ncn(-c4ccccc4Br)c3=N)Oc3ccc4ccccc4c32)c1 (stereo not given) | 2.76 µM (active) | – |
| COc1cccc(C2c3c(ncn(-c4cccc(C#N)c4)c3=N)Oc3ccc4ccccc4c32)c1 (stereo not given) | 2.76 µM (active) | – |
| COc1cccc(C2c3c(ncn(-c4ccc5c(c4)OCO5)c3=N)Oc3ccc4ccccc4c32)c1 (stereo not given) | 0.0438 µM (active) | – |
| N=c1c2c(ncn1-c1ccccc1)Oc1ccc3ccccc3c1C2c1ccc2c(c1)OCO2 (stereo not given) | 0.619 µM (active) | – |
| COc1cccc(C2c3c(ncn(-c4ccccc4C#N)c3=N)Oc3ccc4ccccc4c32)c1 (stereo not given) | 3.1 µM (active) | – |
| COc1ccc(C2C3=C(N=CN(CCN4CCOCC4)C3N)Oc3ccccc32)cc1OC (stereo not given) | – | 4.73 |
| COc1cccc(C2c3c(ncn(Cc4cccs4)c3=N)Oc3ccc4ccccc4c32)c1 (stereo not given) | 3.1 µM (active) | – |
| COc1cccc(C2c3c(ncn(-c4ccc(C#N)cc4)c3=N)Oc3ccc4ccccc4c32)c1 (stereo not given) | 1.39 µM (active) | – |
| COc1ccc(-n2cnc3c(c2=N)C(c2cccc(OC)c2)c2c(ccc4ccccc24)O3)cc1 (stereo not given) | 1.74 µM (active) | – |
| Fc1ccc(-c2c(P(=S)(c3ccccc3)c3ccccc3)n3ccccc3[n+]2C/C=C/c2ccccc2)cc1 | 0.0201 µM (active) | – |
| COc1cccc(C2c3c(ncn(-c4ccncc4)c3=N)Oc3ccc4ccccc4c32)c1 (stereo not given) | 3.91 µM (active) | – |

| Structure (SMILES) | Potency | activity, negative = inhibition [%] |
| --- | --- | --- |
| N=c1c2c(ncn1-c1ccccc1)Oc1ccc3ccccc3c1C2c1ccc2c(c1)OCCO2 (stereo not given) | 0.276 µM (active) | – |
| COc1cccc(C2c3c(ncn(-c4ccccc4)c3=N)Oc3ccc4ccccc4c32)c1OC (stereo not given) | 0.981 µM (active) | – |
| CCC(C)(CCN1CCOCC1)N(Cc1cc2ccccc2n(C)c1=O)C(=O)C1CCCCC1 (stereo not given) | 0.00135 µM (active) | – |
| COc1cccc(C2c3c(ncn(-c4ccc(F)cc4)c3=N)Oc3ccc4ccccc4c32)c1 (stereo not given) | 2.2 µM (active) | – |
| COc1ccc(C2c3ccc4ccccc4c3Oc3ncn(CCN4CCOCC4)c(=N)c32)cc1OC (stereo not given) | 3.48 µM (active) | – |
| COc1ccc(C2c3c(nc(Cc4ccccc4)[nH]c3=O)Oc3ccc4ccccc4c32)cc1OC (stereo not given) | – | 11 |
| COc1cccc(C2c3c(ncn(-c4cccc(OC)c4)c3=N)Oc3ccc4ccccc4c32)c1 (stereo not given) | 0.391 µM (active) | – |
| COc1ccc(C2c3c(nc(CCCc4ccccc4)[nH]c3=O)Oc3ccc4ccccc4c32)cc1OC (stereo not given) | – | 19.1 |
| COc1cccc(C2c3c(ncn(-c4ccccn4)c3=N)Oc3ccc4ccccc4c32)c1 (stereo not given) | 4.92 µM (active) | – |
| COc1cccc(C2c3c(ncn(-c4ccccc4-c4ccccc4)c3=N)Oc3ccc4ccccc4c32)c1 (stereo not given) | 8.74 µM (active) | – |
| COc1ccc(C2c3ccc(OCc4ccccc4)cc3Oc3ncn(CCN4CCOCC4)c(=N)c32)cc1OC (stereo not given) | 11 µM (active) | – |
| Cc1nc2ccccn2c1C(O)(c1ccccc1)c1ccccc1 | 11.3 µM (active) | – |
| COc1cccc(C2c3c(ncn(-c4ccc(NC(C)=O)cc4)c3=N)Oc3ccc4ccccc4c32)c1 (stereo not given) | 4.38 µM (active) | – |
| COc1ccc(C2c3c(n(CCCc4ccccc4)cnc3=N)Oc3ccc4ccccc4c32)cc1OC (stereo not given) | 4.92 µM (active) | – |
| COc1cccc(C2c3c(ncn(-c4cccc(Cl)c4)c3=N)Oc3ccc4ccccc4c32)c1 (stereo not given) | 4.38 µM (active) | – |
| COc1cccc(C2C(C#N)=C(NC(=O)NCc3ccccc3)Oc3ccc4ccccc4c32)c1 (stereo not given) | – | -9.8 |
| N=c1c2c(ccn1CCc1ccccc1)Oc1ccc3ccccc3c1C2c1ccccc1 (stereo not given) | 0.492 µM (active) | – |
| COc1cccc(C2c3c(ncn(-c4ccccc4)c3=N)Oc3ccc4ccccc4c32)c1 (stereo not given) | 1.55 µM (active) and 139 nM (active) | – |
| COc1ccc(C2c3ccccc3Oc3ncn(CCN4CCOCC4)c(=N)c32)cc1OC (stereo not given) | 0.619 µM (active) | – |
| COc1cccc(C2c3c(ncn(-c4ccccc4C)c3=N)Oc3ccc4ccccc4c32)c1 (stereo not given) | 5.52 µM (active) | – |
